Source: PubChem
KB-V1 cytotox = KB-V1 MDR subline cytotoxicity; KB-V1 MDR cells viability, CellTiter-Glo, 72 h; Potency, µM (highest dose often 46.1 µM), actives largely listed as cytotoxic; 400,000 tested, 3.4% active; AID 1347076; further: nearly all actives have a fitted effect of over 60% in size
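KB-V1 MDR subline cells in DMEM (phenol-red free, 10% FBS) exposed to compounds in qHTS concentration series for 72 h at 37 degrees C. Viability read by CellTiter-Glo luminescence; concentration-effect curves fitted after normalization and correction.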
SW480 rereplic = induces DNA re-replication in SW480 colon adenocarcinoma cells; Potency, µM (highest dose often 46.1 µM), hits mostly activators; 340,000 tested, 1.8% active; SW480 DNA re-replication, Hoechst DNA content imaging, 48 h; further: nearly all actives have a fitted effect of over 55% in size
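Readout is total intensity of Hoechst-stained nuclei, excited at 405 nm and collected at 500-530 nm. Compound treatment lasted 48 hr at 37 C in 5% CO2 before staining.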
MCF10A rereplic = DNA re-replication induction in MCF 10a cells; MCF 10A DNA re-replication, Hoechst nuclear intensity, 48 h; Potency, µM (titrated, usually from 46.1 µM), usual class: activators; 350,000 tested, 2.9% active; AID 624296; further: nearly all actives have a fitted effect of over 50% in size
KB-3-1 tox = KB-3-1 parental cell cytotoxicity; 400,000 tested, 1.4% active; Potency, µM (doses to about 46.1 µM), hits mostly cytotoxic; KB-3-1 viability, CellTiter-Glo ATP luminescence, 72 h; further: nearly all actives have a fitted effect of over 60% in size
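Viability of parental KB-3-1 cells, measured by CellTiter-Glo luminescence, followed a 72 h incubation at 37 °C with pinned compounds in phenol-red-free DMEM containing 10% FBS.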
KCNH2 3.1 block = inhibitors of human KCNH2 3.1 potassium channel isoform; U2OS KCNH2 3.1, thallium flux FluxOr; active compounds read low; activity change, % (tested at about 1.8 µM); 340,000 tested, 0.95% active;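 active means maximum activity change below -70%; inconclusive means maximum activity change from -70% to -50%; inactive means maximum activity change above -50%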;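 further: thallium influx rate constant from kinetic fluorescence after stimulation buffer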
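Normalized rate constant (relative to positive and negative DMSO controls) derived from a 2 min kinetic fluorescence read after stimulation; U2OS cells expressing the 3.1 isoform via virus at 1.77 x 10^8 /mL.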
hERG WT inh = KCNH2 (human, wildtype) channel inhibition; activity change, % at 1.84 µM; Q12809; U2OS, BacMam KCNH2, thallium flux FluxOr; active compounds read low; AID 720551; 340,000 tested, 0.37% active;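 active means maximum activity change below -70%; inconclusive means maximum activity change between -70% and -50%; inactive means maximum activity change above -50%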
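U2OS cells transduced with wild-type KCNH2 virus are loaded with FluxOr dye for 45 min, and thallium flux is measured in kinetic reads before and after stimulation buffer. Rate constants are normalized to DMSO controls.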
Hits are given with their value. Hits are enriched below; roughly 7.6% of the tested compounds scored in any of these assays. Unless noted, the call rests on the fitted dose curve; in most records, active means well fitted curve in the direction sought with a large enough effect; inconclusive means small, poorly fitted or top-dose-only effect, or another doubt; inactive means no such curve, though single readings can be large; an effect the other way counts as inactive or inconclusive.

`CCN1CCC(N2CCN(c3ccc(Cl)cc3)CC2)CC1` gave KB-V1 cytotox inactive, SW480 rereplic inactive, MCF10A rereplic inactive, KB-3-1 tox inactive, KCNH2 3.1 block inactive and hERG WT inh inactive.
Screening COc1cccc(OC)c1C(=O)Nc1nc2c(s1)CCc1ccccc1-2 returned KB-V1 cytotox inactive and KB-3-1 tox inactive.
CON(C)c1nc(OCCNC(=O)OCc2ccc(Cl)cc2C)nc(N(C)C)n1 was read as KB-V1 cytotox 1.6µM, SW480 rereplic inactive, MCF10A rereplic inactive, KB-3-1 tox inactive, KCNH2 3.1 block inactive and hERG WT inh inactive.
Cc1cccc(-c2nc(CN3CCCC(C(=O)N4CCN(c5cc(Cl)ccc5C)CC4)C3)c(C)o2)c1 (centres undefined) was read as KB-V1 cytotox inactive and KB-3-1 tox inactive.
N#CC1=C(N)NC(SCc2ccc(F)cc2)=C(C#N)C12CCCCC2 was read as KB-V1 cytotox inconclusive, SW480 rereplic inconclusive, MCF10A rereplic 8.2µM, KB-3-1 tox 23.1µM and hERG WT inh inactive.
`Cn1c(=O)c2c(nc(SCC(=O)Nc3ccc(F)c(F)c3)n2Cc2ccccc2F)n(C)c1=O` gave KB-V1 cytotox inactive and KB-3-1 tox inactive.
Screening Clc1nnc(N/N=C/c2ccccc2)c2ccccc12 returned KB-V1 cytotox inconclusive, SW480 rereplic inconclusive, MCF10A rereplic 18µM, KB-3-1 tox inconclusive, KCNH2 3.1 block inactive and hERG WT inh inactive.
CCOc1ccc(N(CC(=O)NC2CCCCC2)C(=O)CCC(=O)Nc2nccs2)cc1 was read as KB-V1 cytotox inactive, SW480 rereplic inactive, MCF10A rereplic inactive, KB-3-1 tox inactive, KCNH2 3.1 block -91 and hERG WT inh inactive.
For COc1ccccc1C(c1nnnn1CCc1ccccc1)N1CCN(c2ccccc2)CC1 (centres undefined) the results were KB-V1 cytotox inactive, SW480 rereplic inactive, MCF10A rereplic inactive, KB-3-1 tox inactive, KCNH2 3.1 block inactive and hERG WT inh inactive.
O=C(c1ccc(F)cc1)N1CCN(c2cc(N3CCCCC3)c(F)cc2[N+](=O)[O-])CC1 was read as KB-V1 cytotox 9.2µM, SW480 rereplic inactive, MCF10A rereplic inactive, KB-3-1 tox inactive, KCNH2 3.1 block inactive and hERG WT inh inactive.
Screening Cc1cc(C)cc(NC(=O)CN2CCCN(S(=O)(=O)c3ccc(Br)s3)CC2)c1 returned KB-V1 cytotox 2.9µM, SW480 rereplic inactive, MCF10A rereplic inactive, KB-3-1 tox inconclusive, KCNH2 3.1 block inactive and hERG WT inh inactive.
For COc1ccc(C(=O)N(Cc2ccccc2)Cc2cc3cc4c(cc3[nH]c2=O)OCCO4)cc1 the results were KB-V1 cytotox 11µM, SW480 rereplic inconclusive, MCF10A rereplic inconclusive, KB-3-1 tox 8.9µM, KCNH2 3.1 block inactive and hERG WT inh inactive.
`CC1(C)Cc2c(c(N3CCCC3)nc3sc(C(=O)Nc4ccccc4)c(N)c23)CO1` gave KB-V1 cytotox inactive, SW480 rereplic inconclusive, MCF10A rereplic 2.9µM, KB-3-1 tox inactive, KCNH2 3.1 block inactive and hERG WT inh inactive.
For CCCCc1ccc(NC(=S)NCc2cccnc2)cc1 the results were KB-V1 cytotox 15µM, SW480 rereplic inactive, MCF10A rereplic inconclusive, KB-3-1 tox inconclusive, KCNH2 3.1 block inactive and hERG WT inh inactive.
Screening Cc1ccc(N2CCN(C(=O)c3cnn(-c4ccc(F)cc4F)c3C3CCN(C(=O)OC(C)(C)C)CC3)CC2)c(C)c1 returned KB-V1 cytotox inactive and KB-3-1 tox inactive.
`N#C/C(=C/c1ccc(-c2ccc(S(=O)(=O)N3CCOCC3)cc2)o1)C(=O)NC1CC1` gave KB-V1 cytotox inactive, SW480 rereplic inactive, MCF10A rereplic inconclusive, KB-3-1 tox inconclusive, KCNH2 3.1 block inactive and hERG WT inh -80.
`COc1ccc(CCNS(=O)(=O)c2ccc(N3CCCC3=O)cc2)cc1` gave KB-V1 cytotox inactive, SW480 rereplic inactive, MCF10A rereplic inconclusive, KB-3-1 tox inactive, KCNH2 3.1 block inactive and hERG WT inh inactive.
CCn1c2ccccc2c2cc(NC(=O)CSc3nnc(-c4cccc(C)c4)o3)ccc21 was read as KB-V1 cytotox inconclusive, SW480 rereplic inconclusive, MCF10A rereplic inconclusive, KB-3-1 tox 23µM, KCNH2 3.1 block inactive and hERG WT inh inactive.
